Measurements reported in the supplement of paper PMC10849652.
The full data set covers some 7,900 targets. This sample favours those with a hit. About 0.6% of all pairs of compound and target were hits.

What was measured:
Assay in all cases: log2 fold change, soluble protein after heating vs DMSO (PISA); higher = thermal stabilisation; K562 cells, 10 uM, 30 min; active = over 0.2 and 3.5 SD of the protein, either way, in both replicates (recomputed)
[1] = compound: CS(=O)(=O)c1ccc(-c2cnc(N)c(C(=O)Nc3ccccc3)n2)cc1
In short: (§1)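 Quantification of soluble protein used TMTpro 16plex LC-MS/MS, with channel sums equalised. Samples were the supernatant after 21,000xg for 90 min of pooled aliquots from K562 cells (2×10^6 cells/mL) treated with 10 μM compound for 30 min, heated for 3 min over 48°C-58°C, and extracted in PBS with 0.5% NP-40 at 4°C. Values, from duplicates, describe thermal stability against control samples on a log2 fold-change scale.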

[2] = compound: C[C@@H](Oc1cc(-c2cnn(C3CCNCC3)c2)cnc1N)c1c(Cl)ccc(F)c1Cl [crizotinib]
In short: as §1

[3] = compound: C[C@@H]1COCCN1C2=NC(=NC(=C2)C3(CC3)S(=O)(=O)C)C4=C5C=CNC5=CC=C4
In short: as §1

[4] = compound: C[C@H](C1=CC=C(C=C1)C(=O)NC2=C3C=CNC3=NC=C2)N
In short: as §1

[5] = compound: C[C@H](Nc1ncnc2nc[nH]c12)c1cc2cccc(Cl)c2c(=O)n1-c1ccccc1 [duvelisib]
In short: as §1

[6] = compound: Cc1cc(Nc2cc(CN3CCOCC3)c3nc(C)c(Cc4ccc(Cl)cc4F)n3n2)n[nH]1 [gandotinib]
In short: as §1

[7] = compound: Cc1cc(Nc2cc(N3CCN(C)CC3)nc(Sc3ccc(NC(=O)C4CC4)cc3)n2)n[nH]1 [tozasertib]
In short: as §1

[8] = compound: Cc1cc(SCc2sc(-c3ccc(C(F)(F)F)cc3)nc2C)ccc1OCC(=O)O
In short: as §1

[9] = compound: Cc1ccc(-n2nc(C(C)(C)C)cc2NC(=O)Nc2ccc(OCCN3CCOCC3)c3ccccc23)cc1 [doramapimod]
In short: as §1

[10] = compound: Cc1ccc(C(=O)N(CCCN)[C@@H](c2nc3cc(Cl)ccc3c(=O)n2Cc2ccccc2)C(C)C)cc1 [ispinesib]
In short: as §1

Measured: log2 fold change

STIM1 (UniProt Q13586)
Chain of UniProt Q13586 (Q13586 whole entry, looked up): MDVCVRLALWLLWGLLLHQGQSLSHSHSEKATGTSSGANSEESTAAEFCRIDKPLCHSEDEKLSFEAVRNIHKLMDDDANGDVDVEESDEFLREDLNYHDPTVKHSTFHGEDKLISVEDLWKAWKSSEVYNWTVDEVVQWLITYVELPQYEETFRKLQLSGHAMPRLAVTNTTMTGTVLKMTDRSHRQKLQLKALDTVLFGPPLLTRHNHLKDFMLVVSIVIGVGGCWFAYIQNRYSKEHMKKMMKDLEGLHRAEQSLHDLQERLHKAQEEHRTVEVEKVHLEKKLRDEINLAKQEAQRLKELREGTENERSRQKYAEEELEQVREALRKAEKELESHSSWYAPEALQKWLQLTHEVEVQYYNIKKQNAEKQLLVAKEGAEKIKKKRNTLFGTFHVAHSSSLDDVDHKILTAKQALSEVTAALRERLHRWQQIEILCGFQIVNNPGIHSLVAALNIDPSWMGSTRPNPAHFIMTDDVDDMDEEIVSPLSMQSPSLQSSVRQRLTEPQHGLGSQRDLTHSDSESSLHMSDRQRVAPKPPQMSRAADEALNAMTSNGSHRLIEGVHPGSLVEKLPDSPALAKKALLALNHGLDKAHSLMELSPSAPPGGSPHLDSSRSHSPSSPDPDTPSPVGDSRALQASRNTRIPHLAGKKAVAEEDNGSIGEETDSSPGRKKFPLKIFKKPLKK
inactive: [1] 0.015 | [2] -0.07 | [3] 0.087 | [4] -0.028 | [5] 0.014 | [6] -0.008 | [7] -0.018 | [8] 0.057 | [9] 0.011 | [10] -0.233

SMARCAD1 isoform 2 (UniProt Q9H4L7)
inactive: [1] 0.029 | [2] -0.112 | [3] 0.088 | [4] -0.054 | [5] 0.081 | [6] -0.042 | [7] 0.059 | [8] 0.15 | [9] -0.058 | [10] 0

TANK (UniProt Q92844)
inactive: [1] -0.032 | [2] 0.287 | [3] -0.021 | [4] 0.069 | [5] 0.038 | [6] 0.135 | [7] 0.112 | [8] 0.091 | [9] -0.015 | [10] -0.064

SRSF11 (UniProt Q05519)
inactive: [1] -0.037 | [2] 0.015 | [3] 0.045 | [5] 0.021 | [6] -0.068 | [7] 0.004 | [8] 0.067 | [9] -0.015 | [10] 0.08
active: [4] -0.277

TGFBI (UniProt Q15582)
inactive: [1] -0.021 | [2] -0.047 | [3] 0.215 | [4] 0.181 | [5] 0.067 | [6] -0.451 | [7] 0.031 | [8] 0.043 | [9] -0.182 | [10] -0.159

STAM2 (UniProt O75886)
inactive: [1] 0.114 | [2] -0.008 | [3] 0.041 | [4] -0.049 | [5] -0.031 | [6] -0.126 | [7] 0.054 | [8] 0.028 | [9] -0.022 | [10] -0.049

SRP68 (UniProt Q9UHB9)
Chain of UniProt Q9UHB9 (Q9UHB9 whole entry, looked up): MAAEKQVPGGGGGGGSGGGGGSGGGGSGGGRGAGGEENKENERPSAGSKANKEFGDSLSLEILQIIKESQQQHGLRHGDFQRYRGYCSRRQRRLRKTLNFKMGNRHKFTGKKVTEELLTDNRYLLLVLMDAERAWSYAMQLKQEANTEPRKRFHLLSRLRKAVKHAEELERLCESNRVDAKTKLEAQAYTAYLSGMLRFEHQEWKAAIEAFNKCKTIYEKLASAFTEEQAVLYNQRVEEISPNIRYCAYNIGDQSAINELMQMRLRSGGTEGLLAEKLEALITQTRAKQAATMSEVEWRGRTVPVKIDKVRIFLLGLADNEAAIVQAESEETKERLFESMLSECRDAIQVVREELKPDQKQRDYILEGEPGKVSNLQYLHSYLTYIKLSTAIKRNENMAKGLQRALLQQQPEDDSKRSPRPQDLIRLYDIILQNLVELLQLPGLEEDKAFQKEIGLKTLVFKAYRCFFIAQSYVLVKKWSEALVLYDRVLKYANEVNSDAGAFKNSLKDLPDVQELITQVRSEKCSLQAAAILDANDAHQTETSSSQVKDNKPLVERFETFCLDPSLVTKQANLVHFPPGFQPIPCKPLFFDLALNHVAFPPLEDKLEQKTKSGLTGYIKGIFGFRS
inactive: [1] 0.004 | [2] -0.134 | [3] -0.02 | [4] 0.15 | [5] -0.017 | [6] -0.064 | [7] 0.054 | [8] 0.112 | [9] 0.029 | [10] -0.209

STARD9 (UniProt Q9P2P6)
inactive: [1] 0.144 | [2] 0.141 | [3] 0.012 | [4] 0.049 | [5] -0.06 | [6] 0.04 | [7] 0.013 | [8] 0.028 | [9] 0.074 | [10] -0.146

STX17 (UniProt P56962)
Chain of UniProt P56962 (P56962 whole entry, looked up): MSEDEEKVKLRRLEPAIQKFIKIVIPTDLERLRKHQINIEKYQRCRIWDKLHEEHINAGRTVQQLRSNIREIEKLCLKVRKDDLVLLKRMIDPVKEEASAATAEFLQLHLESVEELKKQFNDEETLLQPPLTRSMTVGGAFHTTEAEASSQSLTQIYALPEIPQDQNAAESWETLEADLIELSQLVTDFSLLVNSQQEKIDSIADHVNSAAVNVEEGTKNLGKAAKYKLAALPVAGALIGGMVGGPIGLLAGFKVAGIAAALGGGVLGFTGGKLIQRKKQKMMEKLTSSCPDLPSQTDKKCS
inactive: [1] 0.197 | [2] -0.27 | [3] 0.025 | [4] -0.171 | [5] -0.156 | [6] -0.026 | [7] -0.031 | [8] 0.001 | [9] 0.031 | [10] -0.246

SP1 (UniProt P08047)
inactive: [1] 0.031 | [2] -0.038 | [3] -0.044 | [4] 0.042 | [5] 0.008 | [6] 0.083 | [7] 0.037 | [8] 0.023 | [9] 0.036 | [10] -0.113

THRAP3 (UniProt Q9Y2W1)
Chain of UniProt Q9Y2W1 (Q9Y2W1 whole entry, looked up): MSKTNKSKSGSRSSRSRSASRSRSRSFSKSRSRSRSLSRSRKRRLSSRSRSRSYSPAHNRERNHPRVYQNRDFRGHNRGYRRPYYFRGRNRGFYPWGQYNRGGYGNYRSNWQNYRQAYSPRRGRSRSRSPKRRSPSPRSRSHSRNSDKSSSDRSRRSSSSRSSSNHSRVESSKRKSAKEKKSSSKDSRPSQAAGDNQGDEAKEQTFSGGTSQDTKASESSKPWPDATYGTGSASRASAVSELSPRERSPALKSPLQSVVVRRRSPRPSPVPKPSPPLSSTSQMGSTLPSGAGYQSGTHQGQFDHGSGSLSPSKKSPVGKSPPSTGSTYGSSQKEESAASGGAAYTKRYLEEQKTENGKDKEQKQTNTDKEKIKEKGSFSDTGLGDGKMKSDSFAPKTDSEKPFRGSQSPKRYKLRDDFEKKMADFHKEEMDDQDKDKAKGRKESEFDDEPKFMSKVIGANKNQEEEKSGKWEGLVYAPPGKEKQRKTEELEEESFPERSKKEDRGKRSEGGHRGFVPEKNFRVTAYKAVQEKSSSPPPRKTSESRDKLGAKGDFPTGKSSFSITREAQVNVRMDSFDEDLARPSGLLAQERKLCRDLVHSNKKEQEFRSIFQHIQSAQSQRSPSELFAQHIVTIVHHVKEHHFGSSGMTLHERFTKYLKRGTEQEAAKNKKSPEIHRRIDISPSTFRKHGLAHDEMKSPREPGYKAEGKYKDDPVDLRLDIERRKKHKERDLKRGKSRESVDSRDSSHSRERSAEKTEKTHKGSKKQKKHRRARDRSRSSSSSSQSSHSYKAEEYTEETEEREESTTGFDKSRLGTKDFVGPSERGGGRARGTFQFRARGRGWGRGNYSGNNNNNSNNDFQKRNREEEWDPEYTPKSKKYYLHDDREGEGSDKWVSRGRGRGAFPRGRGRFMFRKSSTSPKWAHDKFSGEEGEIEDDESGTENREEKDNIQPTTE
inactive: [1] 0.014 | [2] 0.04 | [3] 0.019 | [4] -0.111 | [5] 0.044 | [6] -0.003 | [7] -0.078 | [8] -0.071 | [9] 0.133 | [10] -0.043

SP100 isoform 4 (UniProt P23497)
inactive: [1] -0.002 | [2] 0.062 | [3] 0.071 | [4] -0.1 | [5] 0.074 | [6] -0.008 | [7] 0.033 | [8] -0.016 | [9] -0.046 | [10] 0.062

TBC1D23 (UniProt Q9NUY8)
inactive: [1] -0.026 | [2] -0.019 | [3] 0.022 | [4] 0 | [5] 0.002 | [6] -0.205 | [7] -0.042 | [8] 0.028 | [9] -0.027
active: [10] -0.48

SSX2 (UniProt Q16385)
Chain of UniProt Q16385 (Q16385 whole entry, looked up): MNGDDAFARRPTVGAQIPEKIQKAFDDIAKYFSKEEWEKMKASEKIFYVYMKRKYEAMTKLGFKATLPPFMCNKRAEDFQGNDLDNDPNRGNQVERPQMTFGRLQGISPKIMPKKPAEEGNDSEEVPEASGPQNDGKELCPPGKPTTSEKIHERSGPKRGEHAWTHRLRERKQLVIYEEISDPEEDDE
inactive: [1] -0.024 | [2] 0.062 | [3] 0.05 | [4] 0.053 | [5] 0.036 | [6] -0.003 | [7] 0.031 | [8] -0.009 | [9] -0.043 | [10] -0.029

TIMM13 (UniProt Q9Y5L4)
Chain of UniProt Q9Y5L4 (Q9Y5L4 whole entry, looked up): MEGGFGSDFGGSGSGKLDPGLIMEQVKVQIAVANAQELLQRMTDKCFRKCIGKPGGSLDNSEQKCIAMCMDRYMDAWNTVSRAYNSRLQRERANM
inactive: [1] -0.047 | [2] 0.051 | [3] 0.151 | [4] -0.115 | [5] 0.079 | [6] -0.002 | [7] 0.038 | [8] 0.006 | [9] 0.039 | [10] 0.12

TLK1 (UniProt Q9UKI8)
Chain of UniProt Q9UKI8 (Q9UKI8 whole entry, looked up): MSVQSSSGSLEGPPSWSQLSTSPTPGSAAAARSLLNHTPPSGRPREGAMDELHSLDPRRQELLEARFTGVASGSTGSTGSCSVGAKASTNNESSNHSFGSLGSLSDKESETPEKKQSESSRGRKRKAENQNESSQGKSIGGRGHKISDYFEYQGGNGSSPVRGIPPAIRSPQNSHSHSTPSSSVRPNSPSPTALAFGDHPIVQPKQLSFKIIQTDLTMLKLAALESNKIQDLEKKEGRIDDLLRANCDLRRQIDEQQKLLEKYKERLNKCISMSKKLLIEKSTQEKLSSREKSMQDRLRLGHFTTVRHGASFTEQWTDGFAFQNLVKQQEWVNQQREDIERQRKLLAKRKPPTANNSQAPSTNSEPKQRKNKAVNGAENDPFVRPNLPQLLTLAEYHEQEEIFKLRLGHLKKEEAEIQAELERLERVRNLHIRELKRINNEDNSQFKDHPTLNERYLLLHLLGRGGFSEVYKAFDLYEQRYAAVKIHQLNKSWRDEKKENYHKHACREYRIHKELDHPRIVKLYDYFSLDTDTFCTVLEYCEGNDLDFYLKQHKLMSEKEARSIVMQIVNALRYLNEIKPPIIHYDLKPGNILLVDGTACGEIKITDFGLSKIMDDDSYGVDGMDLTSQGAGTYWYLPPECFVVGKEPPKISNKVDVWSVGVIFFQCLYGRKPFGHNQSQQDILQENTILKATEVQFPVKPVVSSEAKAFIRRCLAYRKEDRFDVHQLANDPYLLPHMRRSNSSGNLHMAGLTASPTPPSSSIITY
inactive: [1] -0.058 | [2] -0.008 | [3] 0.101 | [4] -0.028 | [5] 0.019 | [6] 0.145 | [7] -0.004 | [8] 0.028 | [9] -0.023 | [10] 0.026

SNRPB2 (UniProt P08579)
inactive: [1] -0.014 | [2] 0.02 | [3] -0.024 | [4] 0.008 | [5] -0.017 | [6] 0.026 | [7] -0.008 | [8] -0.048 | [9] -0.01 | [10] 0.027

TJP1 (UniProt Q07157)
inactive: [1] 0.004 | [2] -0.016 | [3] 0.044 | [4] -0.06 | [5] 0.076 | [6] -0.124 | [7] 0.064 | [8] 0.061 | [9] -0.01 | [10] 0.026

SPG21 (UniProt Q9NZD8)
Chain of UniProt Q9NZD8 (Q9NZD8 whole entry, looked up): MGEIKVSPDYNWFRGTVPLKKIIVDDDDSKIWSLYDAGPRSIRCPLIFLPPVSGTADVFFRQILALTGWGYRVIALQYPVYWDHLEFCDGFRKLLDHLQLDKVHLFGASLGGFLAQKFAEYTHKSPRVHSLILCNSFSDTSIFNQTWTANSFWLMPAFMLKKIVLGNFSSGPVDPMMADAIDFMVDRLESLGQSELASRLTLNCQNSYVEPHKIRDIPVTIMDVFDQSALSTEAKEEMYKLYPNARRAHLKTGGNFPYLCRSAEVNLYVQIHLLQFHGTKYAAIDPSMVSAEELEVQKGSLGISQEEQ
inactive: [1] 0.077 | [2] -0.24 | [3] 0.053 | [4] 0.013 | [5] 0.003 | [6] 0 | [7] 0.026 | [8] 0.052 | [9] 0.091 | [10] -0.093

TECR (UniProt Q9NZ01)
Chain of UniProt Q9NZ01 (Q9NZ01 whole entry, looked up): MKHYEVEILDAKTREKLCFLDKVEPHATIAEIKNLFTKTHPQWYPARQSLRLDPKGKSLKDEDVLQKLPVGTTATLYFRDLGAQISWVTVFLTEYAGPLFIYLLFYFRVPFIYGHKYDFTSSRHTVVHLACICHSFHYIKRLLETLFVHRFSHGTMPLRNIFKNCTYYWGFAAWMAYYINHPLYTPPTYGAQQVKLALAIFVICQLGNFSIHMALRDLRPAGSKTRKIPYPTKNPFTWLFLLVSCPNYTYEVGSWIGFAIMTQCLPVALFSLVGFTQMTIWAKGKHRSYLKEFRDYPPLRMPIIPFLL
inactive: [1] -0.002 | [2] -0.247 | [3] 0.054 | [4] 0.045 | [5] 0.05 | [7] -0.031 | [8] 0.044 | [9] -0.095
active: [6] -0.344 | [10] -0.501

SYNE1 (UniProt Q8NF91)
inactive: [1] 0.096 | [2] -0.132 | [3] -0.041 | [4] 0.104 | [5] 0.103 | [6] 0.109 | [7] -0.187 | [8] -0.04 | [9] 0.061 | [10] -0.159

TAMM41 isoform 3 (UniProt Q96BW9)
inactive: [1] 0.064 | [3] 0.073 | [4] -0.016 | [5] 0.032 | [6] -0.04 | [7] -0.036 | [8] 0.05 | [9] -0.048
active: [2] -0.232 | [10] -0.249

STAT3 (UniProt P40763)
inactive: [1] 0.059 | [2] -0.126 | [3] 0.105 | [4] -0.063 | [5] 0 | [6] -0.184 | [7] 0.073 | [8] 0.088 | [9] -0.009 | [10] -0.03

TFB2M (UniProt Q9H5Q4)
Chain of UniProt Q9H5Q4 (Q9H5Q4 whole entry, looked up): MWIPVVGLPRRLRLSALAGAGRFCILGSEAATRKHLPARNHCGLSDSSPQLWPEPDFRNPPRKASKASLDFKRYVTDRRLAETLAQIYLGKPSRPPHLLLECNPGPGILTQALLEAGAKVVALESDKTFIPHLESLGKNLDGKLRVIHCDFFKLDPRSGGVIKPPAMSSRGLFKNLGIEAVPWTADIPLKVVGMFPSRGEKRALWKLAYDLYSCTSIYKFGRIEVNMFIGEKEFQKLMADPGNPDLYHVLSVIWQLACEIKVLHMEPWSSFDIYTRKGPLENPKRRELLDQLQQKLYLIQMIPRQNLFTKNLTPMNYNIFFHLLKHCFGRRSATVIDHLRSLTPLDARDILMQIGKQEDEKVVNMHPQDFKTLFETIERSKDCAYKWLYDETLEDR
inactive: [1] -0.013 | [2] -0.06 | [3] 0.096 | [4] 0.025 | [5] 0.049 | [6] -0.19 | [7] 0.013 | [8] 0.033 | [9] -0.024 | [10] -0.044

SRRM2 (UniProt Q9UQ35)
inactive: [1] -0.048 | [2] -0.246 | [3] 0.021 | [4] -0.255 | [5] -0.044 | [6] -0.13 | [7] 0.013 | [8] 0.012 | [9] 0.044 | [10] -0.131

TIMM29 (UniProt Q9BSF4)
inactive: [1] 0.044 | [2] 0.08 | [3] 0.065 | [4] -0.033 | [5] -0.015 | [6] -0.014 | [7] 0.012 | [8] 0.02 | [9] 0.185 | [10] 0.033

SURF2 (UniProt Q15527)
Chain of UniProt Q15527 (Q15527 whole entry, looked up): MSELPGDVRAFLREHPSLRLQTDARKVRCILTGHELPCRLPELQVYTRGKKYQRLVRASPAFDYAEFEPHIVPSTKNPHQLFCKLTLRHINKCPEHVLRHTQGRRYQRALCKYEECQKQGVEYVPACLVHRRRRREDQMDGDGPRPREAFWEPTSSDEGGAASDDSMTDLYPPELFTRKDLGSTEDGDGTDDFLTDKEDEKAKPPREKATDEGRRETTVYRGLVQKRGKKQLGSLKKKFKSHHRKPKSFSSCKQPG
inactive: [1] -0.009 | [2] 0.084 | [3] -0.02 | [4] -0.118 | [5] 0.018 | [6] 0 | [7] -0.01 | [8] 0.04 | [9] -0.068 | [10] 0.038

TBC1D10B (UniProt Q4KMP7)
inactive: [1] 0.012 | [2] -0.04 | [3] 0.013 | [4] -0.153 | [5] 0 | [6] 0.046 | [7] -0.022 | [8] 0.092 | [9] 0.021 | [10] 0.083

SUCLG1 (UniProt P53597)
inactive: [1] 0.016 | [2] -0.028 | [3] 0.079 | [4] -0.072 | [5] 0.067 | [6] -0.048 | [7] -0.033 | [8] -0.004 | [9] -0.019 | [10] -0.012

SPTBN1 (UniProt Q01082)
inactive: [1] 0.018 | [2] 0.042 | [3] 0.008 | [4] 0.039 | [5] 0.016 | [6] -0.039 | [7] 0.046 | [8] 0.094 | [9] 0.021 | [10] 0.03
